SMILES strings stand for the structures. About 79,000 compounds went through this panel and 15% of them were active in at least one assay; those are over-represented in the sample as a whole. Active and inactive are the calls of the source. No stated cut-off is given here; in the data, active means growth inhibition above about 70%; inactive means the rest.

A short description of one assay: NCI Yeast Anticancer Drug Screen. Data for the bub3 strain (AID 167). To be noted: S. cerevisiae bub3 mutant strain, at 50.0 µM, hits give high values. The gist of the method: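 Part of a panel of yeast mutants defective in DNA damage repair or cell cycle regulation. Each strain is grown with compound, and inhibition is calculated relative to solvent-treated cultures.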
Turning to `O/N=C(/Cc1ccccc1)c1ccccc1`, the growth inhibition was 5.15% (inactive).

For the compound `CC(CS(C)(=O)=O)S(=O)(=O)O` (configuration not stated), the growth inhibition is -14.7% (inactive).

Turning to `CC(C)C(Nc1ncnc2nc[nH]c12)C(=O)O` (configuration not stated), the growth inhibition is -23.2% (inactive).

In the case of `CC(=O)Oc1ccc2c(c1)CC[C@@H]1C2[C@@H](O[N+](=O)[O-])C[C@@]2(C)C1CC[C@@H]2O[N+](=O)[O-]` (some centres not stated), the growth inhibition is 10.1% (inactive).

In the case of `COc1ccc([N+](=O)[O-])cc1N=NN(C)C`, the growth inhibition was -5.8% (inactive).

In the case of `Clc1ccc(-c2csc3nc(-c4cccs4)nn23)cc1`, the growth inhibition is -6.95% (inactive).

Turning to `CC1(C)C(=O)/C=C\C(=O)C(C)(C)C(=O)/C=C\C(=O)C(C)(C)C(=O)/C=C\C(=O)C(C)(C)C(=O)/C=C\C1=O`, the growth inhibition is -13.2% (inactive).

As to `O=C(O)CC12C3C4C5C3C1C5C42` (configuration not stated), the growth inhibition is 47.9% (inactive).

As for `O=c1c2ccccc2c2nccn2c2ccccc12`, the growth inhibition is -0.3% (inactive).

`CC(C)CNC(=S)N/N=C/c1ccc(C(C)C)cc1`: the growth inhibition is -13.1% (inactive).

In the case of `Cc1nc2c(sc(=S)n2-c2ccccc2)c2nc3ccccc3n12`, the growth inhibition is -2.55% (inactive).

For `Oc1nc2nc[nH]n2c1N=Nc1ccccc1`, the growth inhibition was 10.3% (inactive).

On to `O=C1C=C(Nc2ccc(Br)cc2)c2ccccc2C1=O`, for which the growth inhibition was -1.45% (inactive).

As for `Cc1ccc(-c2cc(=O)c3cccc(CC(=O)O)c3o2)cc1`, the growth inhibition is -25.8% (inactive).

As to `O=C(Nc1c(Cl)cccc1Cl)Nc1c(Cl)cccc1Cl`, the growth inhibition is 16.8% (inactive).

For `CCOP(=O)(OCC)C(C(=O)OC)C(=O)C(=O)Nc1cccc([N+](=O)[O-])c1` (configuration not stated), the growth inhibition was 0.35% (inactive).

Turning to `O=C1C2CCC(C2)C1CN1CCOCC1` (configuration not stated), the growth inhibition is -7.35% (inactive).

For the compound `CNC(=O)C1CCC(CC2CCCCC2)CC1` (configuration not stated), the growth inhibition is 42.8% (inactive).

With `O=C(O)c1cccc(C(=O)O)[n+]1[O-]`, the growth inhibition was -11.8% (inactive).

On to `OCCOc1ccccc1-c1ccccc1`, for which the growth inhibition is -29.5% (inactive).

As to `N#C/C(=C(/Cc1ccc(F)cc1)NP(=O)(c1ccccc1)c1ccccc1)c1ccc(F)cc1`, the growth inhibition was 2.6% (inactive).

As to `C=CCCCCCCCCC(=O)NC(C)C(C)(C)C` (configuration not stated), the growth inhibition is 27.3% (inactive).

The nature of another assay: NCI Yeast Anticancer Drug Screen. Data for the mlh1 rad18 strain (AID 175). To be noted: S. cerevisiae mlh1 rad18 strain growth inhibition; at 50.0 µM; hits give high values. Summed up:
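A repair-deficient yeast strain is exposed to test compound, and growth is scored relative to vehicle-treated controls.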
For `CN(C)S(=O)(=O)c1ccc(Cl)cc1`, the growth inhibition was -9.3% (inactive).

On to `COc1cc([N+](=O)[O-])c(C)cc1Br`, for which the growth inhibition was 9.45% (inactive).

For the compound `Cc1cc(C)c(S(=O)(=O)c2cccs2)c(C)c1`, the growth inhibition was -2.8% (inactive).

With `Cc1ccc(C(C)C)c(OC(=O)NCCCCCCNC(=O)Oc2cc(C)ccc2C(C)C)c1`, the growth inhibition was 9.05% (inactive).

`O=C1c2ccccc2SC[C@@H]2CCCN12`: the growth inhibition is 2.35% (inactive).

In the case of `CCCCCCCCCCCCCCCCCCN(C)CC(COC)OP(=O)([O-])OCC[N+](C)(C)C` (configuration not stated), the growth inhibition is 24.9% (inactive).

As for `Cc1ccc(C(O)/C(=N/N)c2nc3ccc([N+](=O)[O-])cc3[nH]c2=O)cc1` (configuration not stated), the growth inhibition was -12.1% (inactive).

Take `Cc1cc2c(=O)cc(-c3ccccc3)oc2c(C(=O)O)c1C`: the growth inhibition was -10.4% (inactive).

Regarding `NC(=O)CSCC(=O)O`, the growth inhibition is -14.1% (inactive).

Consider `CCn1c2ccccc2c2cc(N)c(N=Nc3ccc(-c4ccc(N)c(OC)c4)cc3OC)cc21`, for which the growth inhibition is 29.8% (inactive).

For the compound `O=C(Nc1cccc(C(=O)NCCCO)c1)/C(=C/c1ccccc1)NC(=O)c1ccccc1`, the growth inhibition was 4.35% (inactive).

For `O=c1ccc(-c2ccccc2)n[nH]1`, the growth inhibition was -23.9% (inactive).

As for `CCc1ccc(N=Nc2c(F)c(F)c(N)c(F)c2F)cc1`, the growth inhibition is 14.3% (inactive).

On to `Nc1cc(=O)n(-c2ccccc2)nc1Cl`, for which the growth inhibition was 0.2% (inactive).

With `Oc1ccccc1C1SC(c2ccccc2O)SC(c2ccccc2O)S1` (configuration not stated), the growth inhibition is 95.8% (active).

On to `O=C(Nc1cccc2ccccc12)O/N=C/c1ccccn1`, for which the growth inhibition was -1.7% (inactive).

On to `CC(C)(C)[N+](=O)[O-]`, for which the growth inhibition was 17.1% (inactive).

Regarding `N#CCN1CCOCC1`, the growth inhibition was 27.1% (inactive).

As for `O/N=C(/Cc1ccccc1)c1ccccc1`, the growth inhibition was 17.8% (inactive).

As for `CC(CS(C)(=O)=O)S(=O)(=O)O` (configuration not stated), the growth inhibition was -5.85% (inactive).

With `CC(C)C(Nc1ncnc2nc[nH]c12)C(=O)O` (configuration not stated), the growth inhibition is -16.9% (inactive).

On to `CC(=O)Oc1ccc2c(c1)CC[C@@H]1C2[C@@H](O[N+](=O)[O-])C[C@@]2(C)C1CC[C@@H]2O[N+](=O)[O-]` (some centres not stated), for which the growth inhibition is 14.8% (inactive).

`COc1ccc([N+](=O)[O-])cc1N=NN(C)C`: the growth inhibition is -8.45% (inactive).

As to `Clc1ccc(-c2csc3nc(-c4cccs4)nn23)cc1`, the growth inhibition was -5.3% (inactive).

As for `CC1(C)C(=O)/C=C\C(=O)C(C)(C)C(=O)/C=C\C(=O)C(C)(C)C(=O)/C=C\C(=O)C(C)(C)C(=O)/C=C\C1=O`, the growth inhibition is 12.7% (inactive).

For the compound `O=C(O)CC12C3C4C5C3C1C5C42` (configuration not stated), the growth inhibition was 26.6% (inactive).

`O=c1c2ccccc2c2nccn2c2ccccc12`: the growth inhibition is -5.25% (inactive).

Consider `CC(C)CNC(=S)N/N=C/c1ccc(C(C)C)cc1`, for which the growth inhibition was -28.1% (inactive).

For `Cc1nc2c(sc(=S)n2-c2ccccc2)c2nc3ccccc3n12`, the growth inhibition is -20.6% (inactive).

Take `Oc1nc2nc[nH]n2c1N=Nc1ccccc1`: the growth inhibition is 6.9% (inactive).

`O=C1C=C(Nc2ccc(Br)cc2)c2ccccc2C1=O`: the growth inhibition was -2.05% (inactive).

As for `Cc1ccc(-c2cc(=O)c3cccc(CC(=O)O)c3o2)cc1`, the growth inhibition was -1.2% (inactive).

Take `O=C(Nc1c(Cl)cccc1Cl)Nc1c(Cl)cccc1Cl`: the growth inhibition was 10.9% (inactive).

For the compound `CCOP(=O)(OCC)C(C(=O)OC)C(=O)C(=O)Nc1cccc([N+](=O)[O-])c1` (configuration not stated), the growth inhibition was 1.45% (inactive).

As for `O=C1C2CCC(C2)C1CN1CCOCC1` (configuration not stated), the growth inhibition is -7.35% (inactive).

For the compound `CNC(=O)C1CCC(CC2CCCCC2)CC1` (configuration not stated), the growth inhibition was 38.5% (inactive).

Consider `O=C(O)c1cccc(C(=O)O)[n+]1[O-]`, for which the growth inhibition was -10% (inactive).

On to `OCCOc1ccccc1-c1ccccc1`, for which the growth inhibition is -7.65% (inactive).

Consider `N#C/C(=C(/Cc1ccc(F)cc1)NP(=O)(c1ccccc1)c1ccccc1)c1ccc(F)cc1`, for which the growth inhibition was -2.35% (inactive).

In the case of `C=CCCCCCCCCC(=O)NC(C)C(C)(C)C` (configuration not stated), the growth inhibition is 25.5% (inactive).

(Values after PubChem BioAssay (NCI).)
